# Source: PubChem BioAssay
# RECQ1 inh-1: inhibitors of human RECQ1 DNA helicase | RECQ1 DNA unwinding, red fluorescence kinetic read | Potency, µM (series often up to 57.3 µM), most hits filed as inhibitors | 0.54% of 240,000 active | AID 2549; note: nearly all actives have a fitted effect of over 30% in size
#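 RECQ1T1 50 nM; forked duplex (20 bp + 30-nt ss tails) 200 nM, ATP 2 mM final; pH 8.0, 2 mM MgCl2, 2.5 ug/ml poly(dI-dC); 15 min compound preincubation; discontinuous kinetic read over 2 h at RT.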
# WRN helicase inh: blocks human WRN helicase | Q14191 | WRN helicase unwinding, fluorescent forked duplex, kinetic | Potency, µM (doses to about 114 µM), hits mostly inhibitors | 0.46% of 360,000 active | AID 651768; note: nearly all actives have a fitted effect of over 55% in size
# Target sequence (Q14191 whole entry, looked up): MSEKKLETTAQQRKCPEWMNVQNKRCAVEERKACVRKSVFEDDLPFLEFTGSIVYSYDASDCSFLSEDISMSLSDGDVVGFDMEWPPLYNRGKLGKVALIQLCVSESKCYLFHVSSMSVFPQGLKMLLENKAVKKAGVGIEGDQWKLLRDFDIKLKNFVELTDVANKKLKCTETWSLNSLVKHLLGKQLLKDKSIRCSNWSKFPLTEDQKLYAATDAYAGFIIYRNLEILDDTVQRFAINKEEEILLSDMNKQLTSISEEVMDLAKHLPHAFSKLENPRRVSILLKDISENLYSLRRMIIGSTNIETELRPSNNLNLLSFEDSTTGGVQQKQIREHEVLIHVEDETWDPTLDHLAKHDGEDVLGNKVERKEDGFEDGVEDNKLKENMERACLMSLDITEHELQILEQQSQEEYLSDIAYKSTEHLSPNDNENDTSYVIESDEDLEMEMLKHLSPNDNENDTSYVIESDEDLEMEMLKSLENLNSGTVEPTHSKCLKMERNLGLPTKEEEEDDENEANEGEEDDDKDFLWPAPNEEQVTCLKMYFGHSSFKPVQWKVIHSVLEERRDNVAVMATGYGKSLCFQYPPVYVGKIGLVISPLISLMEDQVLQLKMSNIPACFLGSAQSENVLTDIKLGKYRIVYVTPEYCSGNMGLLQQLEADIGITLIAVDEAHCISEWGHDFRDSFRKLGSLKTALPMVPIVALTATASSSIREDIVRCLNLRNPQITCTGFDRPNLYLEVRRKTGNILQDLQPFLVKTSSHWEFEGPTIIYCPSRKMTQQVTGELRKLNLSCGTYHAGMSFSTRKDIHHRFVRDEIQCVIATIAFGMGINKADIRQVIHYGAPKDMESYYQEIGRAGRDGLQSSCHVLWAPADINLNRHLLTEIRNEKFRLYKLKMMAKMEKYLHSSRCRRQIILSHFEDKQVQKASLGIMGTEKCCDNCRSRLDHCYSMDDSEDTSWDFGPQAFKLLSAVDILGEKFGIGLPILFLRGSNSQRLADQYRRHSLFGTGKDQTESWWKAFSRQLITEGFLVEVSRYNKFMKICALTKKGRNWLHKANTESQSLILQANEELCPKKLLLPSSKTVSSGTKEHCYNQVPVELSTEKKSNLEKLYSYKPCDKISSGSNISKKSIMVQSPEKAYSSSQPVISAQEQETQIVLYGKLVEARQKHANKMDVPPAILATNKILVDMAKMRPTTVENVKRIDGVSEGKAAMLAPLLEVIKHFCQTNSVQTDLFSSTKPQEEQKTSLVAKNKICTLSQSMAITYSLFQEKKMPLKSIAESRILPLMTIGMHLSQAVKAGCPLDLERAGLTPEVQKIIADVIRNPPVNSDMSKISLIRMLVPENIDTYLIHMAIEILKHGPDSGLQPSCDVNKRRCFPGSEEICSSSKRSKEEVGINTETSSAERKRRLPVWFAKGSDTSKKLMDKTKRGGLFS
#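 Enzyme (20 nM final) and test compound sit together 15 min at room temperature before substrate addition. Substrate is a single-forked duplex oligonucleotide (100 nM) labelled with fluorophore and quencher, with 2 mM ATP; helicase unwinding raises red fluorescence, read kinetically.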
# FEN1 inh: inhibitors of human flap endonuclease 1; P39748; Recombinant FEN1 flap cleavage, fluorescence, 15 min; Potency, µM (doses to about 114 µM), usual class: inhibitors; 0.35% of 390,000 active; AID 588795; note: nearly all actives have a fitted effect of over 65% in size
#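 FEN1 at 10 nM preincubated with compounds 15 min at room temperature, then flap DNA substrate added at 50 nM final. Signal read at 0 and 15 min; concentration-response fitted with four-parameter Hill equation.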
# L3MBTL1 block: blocks human L3MBTL1; AlphaScreen L3MBTL1–H3K9me1 peptide binding; Potency, µM (top dose mostly 57.1 µM), hits mostly inhibitors; 0.66% of 230,000 active; AID 485360; note: nearly all actives have a fitted effect of over 60% in size
#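 L3MBTL1 50 nM + b-AHA-H3(1-15)K9me1 75 nM, 30 min RT; compound added, 30 min RT; streptavidin donor/Ni-chelate acceptor beads 10 ug/mL each final, 30 min RT dark; AlphaScreen read.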
# BLM helicase inh: blocks DNA unwinding by human BLM helicase; Potency, µM (titrated, usually from 56.1 µM), usual class: inhibitors; AID 2528; recombinant BLM DNA unwinding, fluorescence dequenching; P54132; 0.2% of 350,000 active; note: nearly all actives have a fitted effect of over 35% in size
# RECQ1 conf: confirmation of human RECQ1 helicase inhibitors | AID 2708 | 28% of 610 active | Potency, µM (titrated, usually from 229 µM), hits mostly inhibitors | RECQ1 helicase DNA unwinding, fluorescence | shares compounds with RECQ1 inh-1; note: nearly all actives have a fitted effect of over 45% in size
# ADP FP counter: displaces ADP in a fluorescence polarization counter-screen for RECQ1 hits; shares compounds with RECQ1 inh-1; ADP fluorescence polarization displacement counterscreen; Potency, µM (series often up to 228 µM), usual class: inhibitors; 27% of 530 active; AID 2711; note: nearly all actives have a fitted effect of over 45% in size
# RECQ1 inh-2: confirmation of human RECQ1 helicase inhibitors; Potency, µM (series often up to 119 µM), usual class: inhibitors; AID 504841; 15% of 1,100 active; shares compounds with RECQ1 inh-1; recombinant RECQ1 DNA unwinding, red fluorescence; note: nearly all actives have a fitted effect of over 50% in size
# A number is an active result; i = inactive; ? = inconclusive; nt = no result shown; [ ] = another dose, or the depositor's remark. Hits are enriched below; roughly 0.99% of the tested compounds scored in any of these assays. Calls come from the whole dose curve; as a rule, active = well fitted curve in the direction sought with a large enough effect; inconclusive = small, poorly fitted or top-dose-only effect, or another doubt; inactive = no such curve, though single readings can be large; an effect the other way counts as inactive or inconclusive.
SMILES,RECQ1 inh-1,WRN helicase inh,FEN1 inh,L3MBTL1 block,BLM helicase inh,others
CCCc1ccc(C(=O)NC(=O)c2ccccc2O)cc1,i,i,i,i,i,
Oc1ccc(/C=N/NC(=S)N/N=C/c2ccc(O)cc2)cc1,i,i,?,?,i,
O=[N+]([O-])c1cccc2cn[nH]c12,i,i,?,i,i,
O=C1CSC(=S)N1N=Cc1c(O)ccc2ccccc12,nt,?,i,nt,nt,
O=C(c1ncc[nH]1)c1ccco1,i,i,i,i,i,
CCOc1ccc2ccccc2c1CNCCCN1CCOCC1,nt,i,nt,nt,nt,
CC(=O)c1c2c3c(cccc3n(C)c1=O)C(=O)c1ccccc1-2,nt,i,i,?,i,
O=C(Nc1cccc(S(=O)(=O)N2CCOCC2)c1)[C@@H]1CCCN1S(=O)(=O)c1ccc(Cl)cc1,i,i,i,i,i,RECQ1 conf=i;ADP FP counter=i
CCSc1nc2n(n1)C(c1cccc(F)c1)C1=C(CCCC1=O)N2 (centres undefined),i,i,i,i,i,
CC(=O)N[C@@H](CC(=O)O)C(=O)N[C@@H](CCC(=O)O)C(=O)O,?,nt,nt,nt,i,
O=C(COC(=O)C1CCN(S(=O)(=O)c2cccs2)CC1)c1ccc2c(c1)OCCO2,i,i,i,i,i,
CCCCN(C(=O)c1cc(CN2C(=O)c3ccccc3C2=O)ccc1OC)c1c(N)n(CC(C)C)c(=O)[nH]c1=O,nt,i,i,nt,nt,
CCOC(=O)C1=C(COC(=O)/C=C/c2ccc(OC)cc2)NC(=O)NC1C (centres undefined),nt,i,i,i,nt,
CCCCCc1c2c(cc(O)c1C(=O)O)OC(=O)c1c(cc(OC)cc1C(=O)CCCC)O2,?,?,i,i,i,RECQ1 inh-2=?
NS(=O)(=O)c1cccc(NC(=S)NC(=O)c2cccc([N+](=O)[O-])c2)c1,i,i,i,i,i,
O=C(CCCc1c[nH]c2ccccc12)NCc1ccc2c(c1)OCO2,i,i,i,nt,i,
O=C1NC(=O)/C(=C/c2ccco2)N1,nt,nt,i,i,nt,
Cc1ccc(C(=O)/C=C/Nc2ccc3c(c2)OCO3)cc1,i,i,i,i,i,
O=C(COC(=O)c1ccc(Cl)nc1)Nc1ccc(N2CCCCC2)cc1,nt,i,i,i,nt,
COc1ccc2c(c1)c(=O)oc1cc(OCC(=O)N3CCCC(C)C3)ccc12 (centres undefined),i,i,i,i,i,
COc1ccc(S(=O)(=O)N2CCOCC2)cc1C(=O)Nc1ccc2c(c1)OCO2,nt,i,i,nt,i,
Cc1ccc(C(=O)CSc2nnc(-c3ccco3)n2C)cc1,i,?,i,i,i,
O=C(CCCN1C(=O)c2ccccc2C1=O)OC1CSCC1NC(=O)c1ccccc1 (centres undefined),i,i,i,i,i,
O=C(C(=O)N1CCN(C(=O)c2ccco2)CC1)c1cc2ccccc2o1,nt,i,nt,nt,nt,
COc1ccc(C2=Nn3c(nnc3-c3ccccc3OC)SC2)cc1OC,i,i,i,i,i,
SMILES,RECQ1 inh-1,WRN helicase inh,FEN1 inh,L3MBTL1 block,BLM helicase inh,others
O=C(O)c1cccc(-n2cccc2/C=C2\NC(=O)N(Cc3ccc(F)cc3)C2=O)c1,i,?,?,?,i,
Nc1c(S(=O)(=O)O)cc(Nc2cccc3ccccc23)c2c1C(=O)c1ccccc1C2=O,22µM,nt,nt,nt,?,RECQ1 inh-2=?
Cc1ccc(NCc2ccccc2O)cc1,i,i,i,nt,i,
O=c1cc(-c2ccccc2)oc2cc(O)c(O)cc12,i,nt,nt,nt,i,
CC(=O)NC1=NC(=O)/C(=C/c2cc(C)n(-c3ccc(NC(C)=O)cc3)c2C)S1,39.8µM,i,i,nt,i,RECQ1 inh-2=i
CCN(CC)CC(=O)Nc1scc2c1c(=O)oc1ccccc12,i,i,i,i,i,
COC/C=C/C1=CC2=CC(=O)C(C)(OC(=O)C3CCCC3)C(=O)C2=CO1 (centres undefined),?,79.4µM,39.8µM,nt,i,RECQ1 inh-2=?
COc1ccc(CN2C(=O)c3oc4ccccc4c(=O)c3C2c2ccc(O)c(OC)c2)cc1 (centres undefined),i,i,i,i,i,
C=C/C(C)=C/[C@@]1(C)SC(=O)C(C)=C1O,8.91µM,nt,nt,nt,nt,RECQ1 conf=39.8µM;ADP FP counter=11.2µM
O=C(CN1CCN(c2ccc(O)cc2)CC1)Nc1ccc2c(c1)OCCO2,?,i,i,i,i,RECQ1 inh-2=i
COc1cc(/C=C2/SC(=Nc3ccc(O)cc3)NC2=O)cc(OC)c1O,i,i,i,?,i,
O=C(NCCc1ccccc1)c1ccc(=O)oc1,i,i,i,nt,i,
CN(C)C(=S)Nc1cccc(-c2n[nH]c(=S)o2)c1,i,i,i,nt,i,
Cc1c(C)c2c(c(C)c1O)CCC(C)(COc1ccc(CC3SC(=O)NC3=O)cc1)O2 (centres undefined),?,nt,nt,nt,i,RECQ1 inh-2=?
O=S(=O)(N(Cc1ccccc1)[C@H](CO)Cc1ccccc1)N(Cc1ccccc1)[C@H](CO)Cc1ccccc1,nt,i,i,i,nt,
CN(C)S(=O)(=O)c1ccc(C(=O)OCc2nnc(-c3ccccc3)o2)cc1,i,i,i,i,i,
CCCCC1Cc2[nH]c(=S)[nH]c(=O)c2C(C(C)C)O1 (centres undefined),nt,i,nt,nt,nt,
COc1ccc2nc(C)cc(N/N=C/c3ccc(F)cc3)c2c1,nt,i,?,i,i,
CC(c1ccc(N(C)C)cc1)c1ccnc2ccccc12 (centres undefined),nt,nt,i,nt,nt,
CC(=O)c1ccccc1NS(=O)(=O)c1cccc2nonc12,nt,i,i,nt,i,
O=C(OCc1nnc(-c2ccccc2)o1)c1ccc(S(=O)(=O)NCc2ccco2)cc1,39.8µM,i,i,i,i,RECQ1 inh-2=?
Cc1cc(NS(=O)(=O)c2ccc(NC(=O)c3cc(-c4cccnc4)nc4ccc(Cl)cc34)cc2)no1,i,i,?,i,i,
O=C(CN(c1ccccc1)S(=O)(=O)c1ccccc1)NCCSCc1ccco1,14.1µM,i[11.6 µM],i,i,i,RECQ1 conf=50.1µM;ADP FP counter=50.1µM;RECQ1 inh-2=?
O=C1/C(=C/c2ccco2)Cc2ccccc21,i,i,i,i,i,
O=C(NCc1ccccn1)C1CC(c2ccc(Cl)c(Cl)c2)=NO1 (centres undefined),i,i,i,i,i,
